# In PubChem BioAssay (NCATS):
# “And” between values parts separate entries of the source, which are not always exact repeats. Equal entries are not always repeated. Records with an inconclusive call do not appear. A call without a number means that no potency is given here. The source made the active and inactive calls. Unless noted, the call rests on the fitted dose curve; in most records, active means well fitted curve in the direction sought with a large enough effect; inconclusive means small, poorly fitted or top-dose-only effect, or another doubt; inactive means no such curve, though single readings can be large; an effect the other way counts as inactive or inconclusive.
# Legend:
# [1] = molecular target: Voltage-gated inwardly rectifying potassium channel KCNH2 (Homo sapiens) (UniProt Q12809); experiment: qHTS Assay for Small Molecule Inhibitors of the Human hERG Channel Activity (AID 588834);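 further: lower thallium flux fluorescence means stronger hERG block; nearly all actives have a fitted effect of over 50% in size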; further: potency means the concentration at half of the fitted maximal effect
# Chain of Voltage-gated inwardly rectifying potassium channel KCNH2 (Homo sapiens) (Q12809 whole entry, looked up): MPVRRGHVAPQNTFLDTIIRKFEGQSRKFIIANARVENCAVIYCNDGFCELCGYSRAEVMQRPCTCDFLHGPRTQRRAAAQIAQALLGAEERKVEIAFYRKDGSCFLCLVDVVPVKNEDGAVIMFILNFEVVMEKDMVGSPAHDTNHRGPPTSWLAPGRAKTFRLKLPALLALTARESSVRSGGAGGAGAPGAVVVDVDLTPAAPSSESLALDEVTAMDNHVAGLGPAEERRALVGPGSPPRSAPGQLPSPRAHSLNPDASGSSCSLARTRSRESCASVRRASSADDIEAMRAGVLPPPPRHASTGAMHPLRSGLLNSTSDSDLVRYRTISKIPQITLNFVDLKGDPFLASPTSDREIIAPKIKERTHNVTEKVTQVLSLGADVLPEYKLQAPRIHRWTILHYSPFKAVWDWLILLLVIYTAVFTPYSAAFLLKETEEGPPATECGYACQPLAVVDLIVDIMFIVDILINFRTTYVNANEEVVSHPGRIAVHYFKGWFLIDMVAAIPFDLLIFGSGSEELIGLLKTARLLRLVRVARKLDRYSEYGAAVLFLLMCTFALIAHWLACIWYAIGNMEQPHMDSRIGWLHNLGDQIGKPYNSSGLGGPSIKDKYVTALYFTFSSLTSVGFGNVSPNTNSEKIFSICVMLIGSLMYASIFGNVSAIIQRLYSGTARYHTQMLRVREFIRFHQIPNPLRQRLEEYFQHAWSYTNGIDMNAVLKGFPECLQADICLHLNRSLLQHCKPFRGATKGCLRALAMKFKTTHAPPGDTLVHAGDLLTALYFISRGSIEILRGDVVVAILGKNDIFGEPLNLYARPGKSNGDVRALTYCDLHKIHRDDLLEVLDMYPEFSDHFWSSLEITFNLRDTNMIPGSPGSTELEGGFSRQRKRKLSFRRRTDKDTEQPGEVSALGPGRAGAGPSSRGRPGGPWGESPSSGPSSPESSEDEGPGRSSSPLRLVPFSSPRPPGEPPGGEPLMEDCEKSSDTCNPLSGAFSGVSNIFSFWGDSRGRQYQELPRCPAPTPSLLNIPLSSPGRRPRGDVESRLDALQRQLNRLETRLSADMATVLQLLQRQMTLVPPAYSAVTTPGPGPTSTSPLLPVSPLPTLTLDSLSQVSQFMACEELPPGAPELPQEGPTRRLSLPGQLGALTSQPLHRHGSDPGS
# Method in brief: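 Kinetic FDSS fluorescence; U2OS + hERG BacMam (~100 virus particles/cell); FluxOR Tl+ flux; ~10 min cpd; AC50 (Hill).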
# [2] = molecular target: Luciferin 4-monooxygenase (Photinus pyralis) (UniProt P08659); experiment: Biochemical firefly luciferase enzyme assay for NPC (AID 624030); further: nearly all actives have a fitted effect of over 70% in size; further: potency means the concentration at half of the fitted maximal effect
# Chain of Luciferin 4-monooxygenase (Photinus pyralis) (P08659 whole entry, looked up): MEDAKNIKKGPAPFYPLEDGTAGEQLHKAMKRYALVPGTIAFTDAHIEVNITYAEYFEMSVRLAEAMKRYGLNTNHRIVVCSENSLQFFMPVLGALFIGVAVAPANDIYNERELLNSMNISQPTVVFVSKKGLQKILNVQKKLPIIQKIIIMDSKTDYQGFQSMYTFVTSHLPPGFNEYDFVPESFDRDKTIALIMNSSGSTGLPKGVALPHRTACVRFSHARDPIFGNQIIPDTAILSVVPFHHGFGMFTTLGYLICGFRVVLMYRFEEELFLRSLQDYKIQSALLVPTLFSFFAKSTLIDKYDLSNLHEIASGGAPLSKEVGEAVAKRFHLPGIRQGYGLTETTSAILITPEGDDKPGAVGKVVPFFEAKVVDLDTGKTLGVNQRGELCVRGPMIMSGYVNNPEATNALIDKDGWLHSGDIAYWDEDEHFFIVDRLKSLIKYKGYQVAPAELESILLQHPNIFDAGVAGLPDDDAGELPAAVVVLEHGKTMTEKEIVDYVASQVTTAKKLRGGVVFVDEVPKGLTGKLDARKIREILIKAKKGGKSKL
# Method in brief: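 Direct inhibition of firefly luciferase enzyme (10 nM final, 50 mM Tris Acetate) assessed by luminescence within 5 minutes. Percent activity scaled between DMSO and PTC124 positive control, with concentration-effect curves classified by fit quality and response.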
# [3] = S16 Schwann cell viability assay (CellTiter-Glo assay) (AID 624031);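 further: cellular ATP luminescence as a viability measure; series mostly up to about 58 µM; nearly all actives have a fitted effect of over 70% in size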
# Method in brief: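 Native S16 rat Schwann cells, 500-750 cells/well in DMEM with 10% FBS, dosed with compound after overnight culture and incubated 24h at 37 degree Celsius/5% CO2. Viability by CellTiter-Glo luminescence; % activity normalized to no-cell wells and DMSO-treated cells.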
# [4] = S16 Schwann cell PMP22 intronic element firefly luciferase assay (AID 624032); further: series mostly up to about 58 µM; nearly all actives have a fitted effect of over 30% in size
# Method in brief: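 Luciferase reporter of PMP22 intronic-element expression in stably transfected S16 rat Schwann cells, read by ONE-Glo luminescence after 24 h compound exposure at 37 C. Activity scaled between DMSO (0%) and positive-control PTC124; concentration-effect curves quality-classified.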
# [5] = molecular target: Glutaminase kidney isoform, mitochondrial (Homo sapiens) (UniProt O94925); experiment: qHTS for Inhibitors of Glutaminase (GLS): LOPAC Validation (AID 624146);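 further: glutamate product detected by oxidase and peroxidase coupled Amplex red fluorescence gain; series mostly up to about 46 µM; nearly all actives have a fitted effect of over 60% in size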
# Chain of Glutaminase kidney isoform, mitochondrial (Homo sapiens) (O94925 whole entry, looked up, canonical isoform): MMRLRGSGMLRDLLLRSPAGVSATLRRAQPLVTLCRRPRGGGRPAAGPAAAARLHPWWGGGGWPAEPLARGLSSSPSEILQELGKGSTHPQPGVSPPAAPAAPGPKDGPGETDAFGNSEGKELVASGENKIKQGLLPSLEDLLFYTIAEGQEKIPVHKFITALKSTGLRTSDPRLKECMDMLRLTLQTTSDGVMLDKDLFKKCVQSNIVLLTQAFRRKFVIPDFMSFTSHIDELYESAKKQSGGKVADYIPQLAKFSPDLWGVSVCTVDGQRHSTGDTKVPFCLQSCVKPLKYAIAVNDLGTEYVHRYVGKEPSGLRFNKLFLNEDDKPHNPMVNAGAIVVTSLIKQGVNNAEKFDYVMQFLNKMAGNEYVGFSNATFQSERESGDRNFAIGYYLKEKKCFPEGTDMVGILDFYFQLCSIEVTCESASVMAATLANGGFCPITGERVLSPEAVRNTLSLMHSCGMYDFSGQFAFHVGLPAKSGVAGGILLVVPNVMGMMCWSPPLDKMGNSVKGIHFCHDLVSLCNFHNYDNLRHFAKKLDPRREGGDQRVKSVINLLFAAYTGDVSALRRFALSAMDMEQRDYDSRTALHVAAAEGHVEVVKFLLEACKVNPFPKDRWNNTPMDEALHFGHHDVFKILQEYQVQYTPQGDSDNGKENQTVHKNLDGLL
# Method in brief: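 Read-out is an Amplex red fluorescence increase coupled through glutamate oxidase and HRP, measured before and after 30 min room-temperature incubation. hKGA is in 45 mM KH2PO4 (pH 8.2) with 0.02% Tween-20; glutamine added as 1mM solution.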
# [6] = qHTS of Trypanosoma Brucei Inhibitors: LOPAC Validation (AID 624147)
# Method in brief: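 Luminescent Kinase-Glo Plus end-point after 45 min room-temperature reaction of T. brucei pyruvate kinase started with 130 uM ADP (final). Buffer TEA 50 mM pH 7.2 with KCl, MgCl2, BSA, Tween-20; titration-based qHTS with fitted concentration-effect curves.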
# [7] = molecular target: Glucagon-like peptide 1 receptor (Homo sapiens) (UniProt P43220); experiment: qHTS of GLP-1 Receptor Agonists: LOPAC Validation (AID 624148);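 further: luminescence from a luciferase reporter switched on by cAMP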; further: potency means the concentration at half of the fitted maximal effect;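 on activation: higher luminescence signal means agonism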
# Chain of Glucagon-like peptide 1 receptor (Homo sapiens) (P43220 whole entry, looked up): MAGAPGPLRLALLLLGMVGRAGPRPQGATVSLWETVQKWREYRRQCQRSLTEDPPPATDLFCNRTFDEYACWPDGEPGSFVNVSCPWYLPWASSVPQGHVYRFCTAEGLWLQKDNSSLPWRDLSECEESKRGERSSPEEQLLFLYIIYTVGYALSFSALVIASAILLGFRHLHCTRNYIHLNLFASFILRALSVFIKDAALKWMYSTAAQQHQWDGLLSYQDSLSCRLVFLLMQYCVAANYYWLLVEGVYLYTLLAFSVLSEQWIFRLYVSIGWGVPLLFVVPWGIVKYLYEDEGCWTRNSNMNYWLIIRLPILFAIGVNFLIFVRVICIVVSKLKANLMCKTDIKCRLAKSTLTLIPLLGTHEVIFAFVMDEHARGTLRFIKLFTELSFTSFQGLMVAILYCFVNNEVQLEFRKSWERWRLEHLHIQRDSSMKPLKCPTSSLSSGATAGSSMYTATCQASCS
# Method in brief: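 Agonism scored as increased luciferase luminescence driven by cAMP in HEK293 clones carrying GLP-1R. Cells settled 12 hours, received compound for 4-6 hr at 37 deg C, 5% CO2, and were read after 12 min detection reagent at RT.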
# [8] = qHTS of Nrf2 Activators: LOPAC Validation (AID 624149)
# Method in brief: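 Luminescence read-out of ARE-luciferase activation: AREc32_Fluc cells treated with compounds for 24 hr at 37 deg C, then lysed with Steady-Glo for 30 min at room temperature before reading.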
# [9] = HTS Assay for Allosteric Antagonists of the Human D2 Dopamine Receptor: Hit Validation in HTRF (AID 624455);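 further: stable D1 dopamine receptor cell line scored for blocking the D1 response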
# Method in brief: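 First, antagonism was screened by calcium flux in a force-coupled, inducible Hek293 Trex D2 line challenged with EC80 dopamine. Hits then went into an HTRF assay in cells stably expressing D1, testing inhibition of the D1 response.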
# [10] = qHTS assay for small molecule agonists of the antioxidant response element (ARE) signaling pathway (AID 651741; active means well fitted activation curve with a large enough effect in the signal ratio; the % refers to the signal ratio; further: potency means the concentration at half of the fitted maximal effect)
# Method in brief: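 Quantitative HTS in HepG2 cells stably expressing an ARE-beta-lactamase reporter; 16 h compound exposure at 37 C, followed by 2 h room-temperature incubation with LiveBLAzer B/G FRET substrate and fluorescence measurement.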
# [11] = qHTS assay for small molecule activators of the p53 signaling pathway (AID 651743; active means well fitted activation curve with a large enough effect in the signal ratio, not every such curve was filed as active; the % refers to the signal ratio; further: series mostly up to about 92 µM); settings: HCT-116 p53RE-bla, beta-lactamase FRET ratio, 16 h; activation: active compounds read high
# Method in brief: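 Read-out is fluorescence intensity from the LiveBLAzer B/G FRET substrate, added for 2 hours at room temperature after HCT-116 p53RE-bla cells had been incubated with compounds for 16 hours at 37 C.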
# [12] = S16 Schwann cell PMP22 intronic element beta-lactamase assay (AID 624044; calls by dose curve; further: nearly all actives have a fitted effect of over 15% in size; further: potency means the concentration at half of the fitted maximal effect)
# Method in brief: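 Rat S16 Schwann cells with beta-Lac driven by a PMP22 intronic element, compound-treated 24 h at 37 °C. LiveBLAzer FRET B/G read: 460 nm normalized to potassium clavulanate vs DMSO; 535 nm FRET as viability; concentration-effect curves classified.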
SMILES,Potency [1],Potency [2],Potency [3],Potency [4],Potency [5],Potency [6],Potency [7],outcome [8],Potency [9],Potency [10],activation [11],Potency [12]
Cn1c(=O)c2c(ncn2C)n(C)c1=O,inactive,inactive,inactive,inactive,inactive,inactive,inactive,inactive,inactive,inactive,-3.61% (inactive) and -3.49% (inactive),–
CC(=O)OCC(CCn1cnc2cnc(N)nc21)COC(C)=O,inactive,inactive,inactive,inactive,–,–,–,–,–,–,–,–
NCCc1cnc[nH]1,inactive,inactive,inactive,inactive,–,inactive,inactive,inactive,inactive,–,–,inactive
C[C@@H]1CC(=O)NN=C1c1ccc(NN=C(C#N)C#N)cc1,inactive,–,–,–,–,–,–,–,–,–,–,–
Nc1nc2c(ncn2COC(CO)CO)c(=O)[nH]1,inactive,inactive,inactive,inactive,inactive,inactive,inactive,inactive,inactive,–,–,–
COC(=O)Nc1nc2ccc(C(=O)c3cccs3)cc2[nH]1,inactive,inactive,inactive,inactive,inactive,inactive,inactive,inactive,inactive,–,–,2.24 µM (active)
Clc1ccc2nsnc2c1NC1=NCCN1,inactive,inactive,inactive,inactive,inactive,inactive,inactive,inactive,inactive,–,–,–
NCCCCCC(=O)O,inactive,inactive,inactive,inactive,inactive,inactive,inactive,inactive,inactive,–,–,–
NCCS(=O)(=O)O,inactive,inactive,inactive,inactive,inactive,inactive,inactive,inactive,inactive,–,-1.87% (inactive),inactive
O=C1N(c2ccccc2)c2ccccc2C1(Cc1ccncc1)Cc1ccncc1,inactive,inactive,inactive,inactive,inactive,inactive,inactive,inactive,inactive,–,–,inactive
CC(C)NCC(O)COc1ccc(CCOCC2CC2)cc1 (configuration not stated),inactive,inactive,inactive,inactive,inactive,inactive,inactive,inactive,inactive,–,–,–
COc1ccccc1OCC(O)CN1CCN(CC(=O)Nc2c(C)cccc2C)CC1 (configuration not stated),inactive,inactive,inactive,inactive,inactive,inactive,inactive,inactive,inactive,–,–,inactive
O=c1c(-c2ccc(O)cc2)coc2cc(O)cc(O)c12,inactive,9.07 µM (active),inactive,inactive,inactive,inactive,inactive,inactive,inactive,9.69 µM (active) and 13.3 µM (active),12.7% (inactive) and 14.1% (inactive),25.1 µM (active)
Cc1cn([C@H]2C[C@H](N=[N+]=[N-])[C@@H](CO)O2)c(=O)[nH]c1=O,inactive,inactive,inactive,–,inactive,inactive,inactive,inactive,inactive,–,7.41% (inactive) and -3.71% (inactive),–
Cc1ccc(C(=O)Nc2ccc(S(=O)(=O)O)c3cc(S(=O)(=O)O)cc(S(=O)(=O)O)c23)cc1NC(=O)c1cccc(NC(=O)Nc2cccc(C(=O)Nc3cc(C(=O)Nc4ccc(S(=O)(=O)O)c5cc(S(=O)(=O)O)cc(S(=O)(=O)O)c45)ccc3C)c2)c1,inactive,11.4 µM (active),inactive,inactive,–,–,inactive,inactive,inactive,–,–,–
COc1cc2nc(N3CCN(C(=O)c4ccco4)CC3)nc(N)c2cc1OC,inactive,inactive,–,–,inactive,inactive,inactive,inactive,inactive,–,–,–
Clc1ccc(C(c2ccccc2Cl)C(Cl)Cl)cc1 (configuration not stated),31.6 µM (active) and 10 µM (active) and 5.62 µM (active),inactive,inactive,–,inactive,inactive,inactive,inactive,inactive,66.8 µM (active),–,–
CC(C)(C)C(=O)Oc1ccc(S(=O)(=O)Nc2ccccc2C(=O)NCC(=O)O)cc1,inactive,inactive,–,inactive,–,–,–,–,–,–,–,inactive
COc1ccc(C2CNC(=O)C2)cc1OC1CCCC1 (configuration not stated),inactive,–,–,–,inactive,inactive,0.0461 µM (active),inactive,inactive,–,–,–
NC12CC3CC(CC(C3)C1)C2,inactive,inactive,inactive,–,inactive,inactive,inactive,inactive,inactive,–,–,–
Clc1ccccc1C(c1ccccc1)(c1ccccc1)n1ccnc1,10 µM (active) and 11.2 µM (active),inactive,inactive,–,inactive,inactive,inactive,inactive,inactive,–,–,inactive
CS(=O)(=O)Nc1ccc([N+](=O)[O-])cc1Oc1ccccc1,inactive,inactive,inactive,inactive,–,–,inactive,inactive,inactive,–,–,–
CC1COc2c(N3CCN(C)CC3)c(F)cc3c(=O)c(C(=O)O)cn1c23 (configuration not stated),inactive,–,–,–,inactive,inactive,inactive,inactive,inactive,–,–,–
COc1cc2nc(N(C)CCCNC(=O)C3CCCO3)nc(N)c2cc1OC (configuration not stated),inactive,–,–,–,inactive,inactive,inactive,inactive,inactive,–,–,–
